Pf growth 48h – inhibits P. falciparum growth in the first generation, 48 h; P. falciparum luciferase growth in erythrocytes, 48 h; Potency, µM (titrated, usually from 28.7 µM), for the others: at the highest dose activity change, negative = inhibition, most hits filed as inhibitors; 310,000 compounds, 5.9% hits; AID 504832; further: on the % scale 0 is the no-effect control and ±100 the full control effect
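Here the parasites carry a stable luciferase gene and grow inside erythrocytes in Albumax-based RPMI medium with compound for one erythrocytic cycle. Activity is scored as loss of luminescent signal.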
Sm TGR block – blocks Schistosoma mansoni thioredoxin glutathione reductase; purified TGR, DTNB reduction, TNB absorbance 405 nm; Potency, µM (highest dose often 114 µM), without a hit: at the highest dose activity change, negative = inhibition, usual class: inhibitors; 360,000 compounds, 3% hits; further: on the % scale 0 is the no-effect control and ±100 the full control effect; nearly all actives have a fitted effect of over 60% in size
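Kinetic colorimetric format: TGR-catalysed, NADPH-driven DTNB reduction monitored via TNB absorbance. Enzyme dispensed at 20 nM; compound exposure 15 min at room temperature before reaction start.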
SARS PLpro yeast – SARS-CoV PLP inhibition in yeast. S. cerevisiae expressing SARS-CoV PLpro, growth rescue. Potency, µM (top dose mostly 32.9 µM), for inactives: at the top dose activity, positive = growth rescue, hits mostly activators. 330,000 compounds, 0.19% hits. AID 485353; calls by dose curve; further: 0% is about no effect; nearly all actives have a fitted effect of over 55% in size
Pf growth 96h – P. falciparum growth inhibition at 96 hours; AID 504834; 320,000 compounds, 6.9% hits; Potency, µM (doses to about 28.7 µM), inactives show top-dose activity change, negative = inhibition, hits mostly inhibitors; P. falciparum luciferase reporter growth, 96 h; further: on the % scale 0 is the no-effect control and ±100 the full control effect
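Delayed-death screen, second-generation endpoint: infected erythrocytes, 2% hematocrit, 0.05% parasitemia final; 96 hours at 37 C, 5% CO2; luciferase detection reagent; luminescence decrease equals reduced growth.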
Numbers without * were called inactive; ? = inconclusive; . = no result shown; [ ] = dose if it differs, or a comment. Hits are enriched below; roughly 12% of the tested compounds scored in any of these assays. Unless noted, the call rests on the fitted dose curve; in most records, active means well fitted curve in the direction sought with a large enough effect; inconclusive means small, poorly fitted or top-dose-only effect, or another doubt; inactive means no such curve, though single readings can be large; an effect the other way counts as inactive or inconclusive. Potency means the concentration at half of the fitted maximal effect.

SMILES	Pf growth 48h	Sm TGR block	SARS PLpro yeast	Pf growth 96h
CCc1nc(SCC(=O)NCc2ccc(F)cc2)c2c(=O)n(C)c(=O)n(C)c2n1	5%	-1%	?	32%
Cc1cccc[n+]1CCCCCCCCCC[n+]1ccccc1C	?	-7%[57.1 µM]	-2%	-15%
Cc1cccc2sc(N(Cc3cccnc3)C(=O)CCOc3ccccc3)nc12	.	3.5µM*	.	.
Oc1cccc(/C=N/c2c(-c3ccco3)nc3ccccn23)c1	?	35µM*	-6%	?
COc1cc(/C=N/Nc2cccc(C)c2)ccc1OC(=O)c1cccs1	-15%	-29%	-17%	1%
CCN(CC)c1cc2c(cc1F)c(=O)c(S(=O)(=O)c1cc(C)ccc1C)cn2Cc1ccccc1	.	7%	.	.
Cc1cccc(C)c1NC(=S)NN(Cc1ccccc1)c1ccccc1	.	-4%	14%	4.7µM*
CCN(CC)S(=O)(=O)c1ccc(N2CCCC2)c(NC(=O)C2CCCCC2)c1	2%	3%	-1%	7%
COc1ccccc1CCC(=O)Oc1ccc(C#N)cc1OC	-6%	-10%	-1%	?
Cc1ccc2[nH]c(=O)c(CN(CCCN3CCOCC3)C(=O)Nc3cccc(Cl)c3)cc2c1	8.3µM*	4%	-18%	1%
COc1cc(NC(=O)Cn2c(=O)n(C(C)C)c(=O)c3oc4ccccc4c32)cc(OC)c1	.	-1%	.	.
CCOC(=O)c1ccccc1NC(=O)CSc1cn(CC(=O)N2CCCCCC2)c2ccccc12	.	-3%	.	.
Cc1ccc(NC(=O)Nc2c[nH]c(=O)[nH]c2=O)c(Cl)c1	.	-3%	.	.
CN(Cc1cnccn1)C(=O)CC1C(=O)NCCN1Cc1c(F)cccc1Cl (stereo unspecified)	1%	32µM*	1%	9%
CCC1(CC)NC(=O)N(CC(=O)NC(=O)NCc2ccccc2)C1=O	11%	22µM*	2%	23%
CCOc1ccc(CC(=O)NC2CC(=O)N(c3cccc(F)c3)C2)cc1 (stereo unspecified)	.	10%	.	.
CCOc1ccccc1N1C(=O)NC(=O)/C(=C/c2ccc3c4c(cccc24)CC3)C1=O	40%	32µM*	-6%	?
Cn1nc([N+](=O)[O-])nc1S(C)(=O)=O	-6%	?	-5%	4.7µM*
CCOC(=O)C1=CC[C@@H](c2ccco2)N(S(=O)(=O)c2ccc(C)cc2)[C@H]1C(=O)OCC	?	32µM*	-1%	?
Cc1cccc(Cn2c(COc3ccc(Cl)cc3)nc3ccccc32)c1	.	-2%	.	.
COc1cccc(S(=O)(=O)Nc2ccc(C(=O)Nc3ccncc3)cc2)c1	-24%	-2%	6%	8.3µM*
Oc1ccc(C[C@H]2CNCCN2CCc2cc(C(F)(F)F)cc(C(F)(F)F)c2)cc1	9.3µM*	0%	1%	?
CCc1ccc(-n2c(SCC(=O)c3ccc4c(c3)NC(=O)CO4)nc3ccccc3c2=O)cc1	14%	5%	1%	26%
Cc1cc(NC(=O)CCC(=O)N(CC(=O)NCC2CCCO2)c2ccc(C)c(C)c2)no1 (stereo unspecified)	-6%	-1%	7%	-17%
CC(C)C(=O)Nc1ccc(N2CCCC2)cc1	.	35µM*	6%	4.1µM*
CCCc1cc(=O)oc2cc(C)cc(OCC(=O)NCc3ccncc3)c12	9.3µM*	-6%	-4%	8.3µM*
C#CCOCCOCCOCCNc1nc(N2CCN(C(=O)CCCCCCCCCCNC(=O)[C@H]([C@@H](C)CC)n3cc(CCCCN=C(N)N)nn3)CC2)nc(N2CCN(C(=O)CCCCCCCCCCNC(=O)[C@H](CCCCN)n3cc(C)nn3)CC2)n1	3.7µM*	40µM*	3%	4.7µM*
CC(C)CCNC(=O)CSc1nc2ccccc2nc1Cc1ccccc1	.	0%	.	.
CNC(=O)C(=O)NCC(c1cccs1)S(=O)(=O)c1ccc(F)cc1 (stereo unspecified)	-1%	3%	-1%	9%
CCOc1ccc(NC(=O)N2CCC(C(N)=O)(N3CCCCC3)CC2)cc1	2%	-3%	0%	13µM*

Source: PubChem (National Center for Advancing Translational Sciences (NCATS))
